Consider seven molecules from PubChem BioAssay (NCI).

Holding throughout (test): NCI-60 one-dose screen, 48 h (100 = growth as untreated, 0 = no growth, -100 = all killed)
Experiment [1] relates to NCI-H23 lung. The following applies: 10 µM unless noted.
The test system of experiment [2] is NCI-H226 lung. As to conditions: 10 µM unless noted.
Experiment [3] relates to NCI-H322M lung. The following applies: 10 µM unless noted.
Experiment [4] deals with HOP-62 NSCLC. As to conditions: 10 µM unless noted.
Experiment [5] deals with NCI-H460 lung. As to conditions: 10 µM unless noted.
Experiment [6] has as its system HOP-92 NSCLC. As to conditions: 10 µM.
In experiment [7] the test system is NCI-H522 lung. As to conditions: 10 µM unless noted.
Experiment [8] has as its system A549/ATCC NSCLC. The following applies: 10 µM unless noted.
In experiment [9] the test system is 786-0 renal. The following applies: 10 µM unless noted.
Experiment [10] relates to COLO 205 colon. As to conditions: 10 µM unless noted.
In experiment [11] the test system is DU-145 prostate. As to conditions: 10 µM unless noted.
The subject of experiment [12] is K-562 leukemia. The following applies: 10 µM unless noted.
Experiment [13] has as its system MALME-3M melanoma. The following applies: 10 µM unless noted.
In experiment [14] the test system is MDA-MB-231 breast. The following applies: 10 µM unless noted.
The subject of experiment [15] is RXF 393 renal. As to conditions: 10 µM unless noted.
The test system of experiment [16] is SF-268 CNS. The following applies: 10 µM unless noted.
The test system of experiment [17] is SF-295 CNS. The following applies: 10 µM unless noted.
Experiment [18] relates to SF-539 CNS. As to conditions: 10 µM unless noted.
The subject of experiment [19] is UACC-257 melanoma. As to conditions: 10 µM unless noted.
In experiment [20] the test system is M14 melanoma. As to conditions: 10 µM unless noted.

This is part of a sample that, as a whole, favours compounds with a hit. Of some 83,000 tested, about 20% had one in any assay.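 Growth was measured after 48 h exposure to one concentration of compound in 96-well plates. Values under 10 count as active.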 A number with no mark means an inactive call. Calls of active or inactive are those of the source.

Take `Cc1cc(N=Nc2ccccc2C)ccc1N`: the growth in experiment [1] was 79.6%; in [2], 71.1%; in experiment [3] it was 89.2%; in experiment [4], 69.3%; in [5] it was 80.7%; in [6], 48.8%. Besides, the growth was 57.6% in [7]; 47.6% in experiment [8]; -13.5% (active) in experiment [9]; 111% in experiment [10]; 68.1% in experiment [11]; 65.7% in experiment [12]. In addition, the growth was 68.6% in experiment [13]; 75.1% in experiment [14]; 99.6% in experiment [15]; 47.3% in experiment [16]; 83.9% in experiment [17]; 48.9% in experiment [18]. The growth in experiment [19] was 132%.
On to `C[C@H]1CCC/C=C/[C@@H]2C[C@H](O)C[C@H]2[C@H](O)/C=C/C(=O)O1`, for which the growth was -1.79% (active) in [1]; -36.3% (active) in experiment [2]; 5.77% (active) in experiment [3]; 4.67% (active) in experiment [4]; 8.73% (active) in [5]; -43.6% (active) in experiment [7]. In addition, the growth is 13.1% in [8]; -37.3% (active) in [9]; -75.4% (active) in experiment [10]; -7.84% (active) in [11]; 5.56% (active) in experiment [12]; -73% (active) in [13]. The growth is -68% (active) in experiment [14]; 11% in experiment [15]; 10.3% in [16]; 20.9% in experiment [17]; 27.1% in [18]; 13.1% in [19]. Further, in experiment [20], the growth was -9.75% (active).
As for `Oc1cc[c]([Hg][Cl])cc1`, the growth is 87.8% in experiment [1]; 113% in experiment [2]; 93.4% in experiment [3]; 123% in experiment [4]; 88.8% in experiment [5]; 161% in experiment [6]. Also, the growth is -47% (active) in [7]; 99.3% in experiment [8]; 102% in [9]; 130% in [10]; 94.3% in experiment [11]; 60.2% in [12]. The growth was 94.2% in experiment [13]; 116% in experiment [15]; 95.4% in experiment [16]; 113% in experiment [17]; 121% in experiment [18]; 99.6% in experiment [19]. For the same molecule, the growth in experiment [20] is 91.1%.
On to `Cc1ccc(C(=O)OC(C(=O)O)C(OC(=O)c2ccc(C)cc2)C(=O)O)cc1` (stereo not drawn) (tested in a mixture with another compound), for which the growth in [1] is 41.4%; in experiment [2], 51.1%; in experiment [3] it was 83.2%; in [4], 66.1%; in experiment [5], 52.4%; in experiment [6], 17.7%. Besides, the growth is 52.6% in experiment [7]; 71% in [8]; 46% in experiment [9]; 48.9% in experiment [10]; 76% in [11]; 11.1% in [12]. Besides, the growth was 51.6% in [13]; 54.1% in [15]; 68.5% in experiment [16]; 61.8% in [17]; 70.2% in experiment [18]; 46.1% in experiment [19]. Further, the growth in experiment [20] was 45.2%.
On to `CO[C@H](/C(C)=C/C=C/C(C)=C/c1coc(C)n1)[C@H](C)[C@H]1C[C@@H](O)[C@@]2(C)O[C@H]2/C=C/[C@@H](C)[C@@H]2C[C@@H](CC(=O)O2)C[C@H]2O[C@@H]2C(=O)O1`, for which the growth in experiment [1] was 24.4%; in experiment [2], 34.8%; in [3], 42.9%; in [4], 11.1%; in experiment [5], 8.2% (active); in experiment [7], -33.1% (active). The growth in experiment [8] is 42.9%; in experiment [9], 15.6%; in experiment [10], -28.7% (active); in [11], -18.9% (active); in experiment [12] it was -31.6% (active); in experiment [13], 15.2%. The growth is 25.9% in experiment [14]; 13.7% in experiment [15]; 32.5% in experiment [16]; -13.3% (active) in experiment [17]; -19.2% (active) in [18]; 19.1% in [19]. Besides, in experiment [20], the growth is -0.709% (active).
`CCCCCCCCCCCC1CCCC(C)N1` (stereo not drawn): the growth in experiment [1] was 71.4%; in experiment [2] it was 94.8%; in experiment [3] it was 127%; in [4], 86.5%; in experiment [5], 87.9%; in experiment [6], 15.8%. Moreover, the growth in experiment [7] was -8.02% (active); in experiment [8], 97.2%; in [9], 67.3%; in experiment [10], -33% (active); in experiment [11], 92.4%; in experiment [12], 6.23% (active). In addition, the growth in experiment [14] is 72%; in experiment [15] it was 77.7%; in experiment [16], 73.5%; in [17] it was 100%; in experiment [18] it was 97.5%; in [19], 77.3%. The growth in [20] is 95.3%.
On to `CC[C@@]1(O)C[C@H](OC2CC(N(C)C)C(O)C(C)O2)c2c(O)c3c(c(O)c2[C@H]1OC1CC(N(C)C)C(O)C(C)O1)C(=O)c1cccc(O)c1C3=O` (stereo partly drawn), for which the growth is -37.2% (active) in experiment [1]; -16.2% (active) in [2]; -31.5% (active) in experiment [3]; -20.2% (active) in experiment [4]; -4.36% (active) in experiment [5]; -65% (active) in [7]. For the same molecule, the growth was 1.57% (active) in [8]; -2.72% (active) in experiment [9]; -20.5% (active) in experiment [10]; -4.8% (active) in [11]; -28.5% (active) in [12]; -93.7% (active) in experiment [13]. For the same molecule, the growth in experiment [14] was -9.74% (active); in [15], 0.503% (active); in [16], -19.3% (active); in [17] it was -27.2% (active); in [18], -48.9% (active); in experiment [19], 2.59% (active). Besides, in experiment [20], the growth was -87.2% (active).
